Laboratory results as given in the supplement of paper PMC10127200.
Where a name gives a salt, the structure may show the parent alone.

What follows are compounds tested on 786-O (assay: Euclidean distance of Cell Painting phenotypic profile (signed KS, 77 features) to DMSO centroid (dimensionless distance); 5 or 10 uM (library dependent); higher = stronger phenotypic change vs DMSO (phenoactivity)). Details: 48 h.
How it was run: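 Five cancer lines, together with a healthy fibroblast line, received library compounds for 48 h at a library-dependent 10 or 5 uM and 0.1% DMSO final. Harmony then derived 77 features from confocal 20X images (9 fields/well) of the stained cells, scoring each as a signed Kolmogorov-Smirnov statistic against same-plate vehicle wells. After plate-position correction, correlation weighting and replicate averaging at the top dose, phenoactivity was taken as each profile's Euclidean distance to the median vehicle profile.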

| SMILES | Euclidean distance |
| --- | --- |
| O=C(O)COc1nn(Cc2ccccc2)c2ccccc12 [Bendazac] | 1.07 |
| COc1ccc(Cl)cc1NC(=O)Nc1cc(C)nc2ccccc12 | 1.14 |
| C#C[C@]1(OC(C)=O)CC[C@H]2[C@@H]3CCC4=C[C@@H](OC(C)=O)CC[C@@H]4[C@H]3CC[C@@]21C [Ethynodiol diacetate] | 1.27 |
| CN[C@H]1C(=O)N[C@@H]2Cc3ccc(cc3)Oc3cc4cc(c3O[C@@H]3O[C@H](C(=O)O)[C@@H](O)[C@H](O)[C@H]3NC(=O)CCCCCCCCC(C)C)Oc3ccc(cc3Cl)[C@@H](O)[C@@H]3NC(=O)[C@H](NC(=O)[C@@H]4NC(=O)[C@@H](NC2=O)c2cc(cc(O)c2Cl)Oc2cc1ccc2O)c1ccc(O)c(c1)-c1c(O[C@H]2O[C@H](CO)[C@@H](O)[C@H](O)[C@@H]2O)cc(O)cc1[C@@H](C(=O)NCCCN(C)C)NC3=O [Dalbavancin] | 0.58 |
| Cc1nccn1CC1CCc2c(c3ccccc3n2C)C1=O (centres undefined) [Ondansetron Hydrochloride Dihydrate] | 1.23 |
| CCC(=O)O[C@]1(C(=O)CCl)[C@@H](C)C[C@H]2[C@@H]3CCC4=CC(=O)C=C[C@]4(C)[C@@]3(F)[C@@H](O)C[C@@]21C [Clobetasol propionate] | 1.31 |
| CNC[C@H](O)c1ccc(O)c(O)c1 [Epinephrine HCl] | 1.19 |
| CCOC(=O)C1=C(COCCN)NC(C)=C(C(=O)OC)C1c1ccccc1Cl (centres undefined) [Amlodipine] | 0.785 |
| Cc1c(O)cccc1C(=O)N[C@@H](CSc1ccccc1)[C@H](O)CN1C[C@H]2CCCC[C@H]2C[C@H]1C(=O)NC(C)(C)C [Nelfinavir Mesylate] | 1.88 |
